# According to publication PMC4336329 (PLoS ONE, 2015):
# Screen size: about 310,000 compounds; about 14,000 (4.5%) showed an effect of 50% or more. Effects have a minus sign here. Many of the other results were omitted from the sample, so strong results are more common in it than they were.
# Biological target: human ether-à-go-go-related gene (hERG) potassium channel (human, UniProt Q12809)
# Assay: primary screen, population patch clamp on CHO cells stably expressing hERG; higher = less effect of the substance
# 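Further: peak tail current of the secondary pulse compared with the same well before compound.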
# Sequence of human ether-à-go-go-related gene (hERG) potassium channel (Q12809 whole entry, looked up): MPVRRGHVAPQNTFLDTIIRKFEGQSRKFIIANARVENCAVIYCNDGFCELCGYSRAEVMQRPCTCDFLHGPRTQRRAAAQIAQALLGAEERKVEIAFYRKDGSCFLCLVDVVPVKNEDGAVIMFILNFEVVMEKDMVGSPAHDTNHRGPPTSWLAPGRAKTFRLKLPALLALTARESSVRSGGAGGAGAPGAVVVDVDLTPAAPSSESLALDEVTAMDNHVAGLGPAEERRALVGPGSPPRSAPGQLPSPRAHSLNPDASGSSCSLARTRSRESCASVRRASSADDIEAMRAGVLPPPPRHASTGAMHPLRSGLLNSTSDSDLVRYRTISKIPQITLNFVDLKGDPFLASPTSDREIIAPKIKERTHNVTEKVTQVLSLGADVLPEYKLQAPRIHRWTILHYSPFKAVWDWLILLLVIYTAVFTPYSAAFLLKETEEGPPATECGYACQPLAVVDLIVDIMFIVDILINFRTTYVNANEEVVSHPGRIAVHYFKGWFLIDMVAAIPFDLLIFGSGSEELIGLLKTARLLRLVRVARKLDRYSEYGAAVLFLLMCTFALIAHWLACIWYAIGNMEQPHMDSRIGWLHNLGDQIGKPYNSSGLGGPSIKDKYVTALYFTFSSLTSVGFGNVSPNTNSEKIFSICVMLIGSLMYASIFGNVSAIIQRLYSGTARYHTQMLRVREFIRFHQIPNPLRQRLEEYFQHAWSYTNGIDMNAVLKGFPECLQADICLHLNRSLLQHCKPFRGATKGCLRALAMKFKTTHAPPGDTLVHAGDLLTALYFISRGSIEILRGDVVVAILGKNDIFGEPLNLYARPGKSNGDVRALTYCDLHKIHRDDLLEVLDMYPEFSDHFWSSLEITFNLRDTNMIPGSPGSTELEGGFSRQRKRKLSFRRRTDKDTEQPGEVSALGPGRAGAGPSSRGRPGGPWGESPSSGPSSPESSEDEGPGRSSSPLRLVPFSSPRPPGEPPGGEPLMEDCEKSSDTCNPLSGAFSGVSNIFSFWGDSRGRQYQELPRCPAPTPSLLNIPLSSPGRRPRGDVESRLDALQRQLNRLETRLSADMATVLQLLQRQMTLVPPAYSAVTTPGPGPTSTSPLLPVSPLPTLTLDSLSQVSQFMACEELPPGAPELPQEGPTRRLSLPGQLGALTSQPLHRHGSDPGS
row,SMILES,"hERG current change (%, negative = inhibition) at 10uM"
1,CCOc1ccc(N(C)S(=O)(=O)c2ccc3[nH]cc(C(=O)NCCCOC)c(=O)c3c2)cc1,3.51%
2,O=C(CN1CCN(Cc2ccccc2Cl)CC1)N/N=C/c1ccccn1,-25.8%
3,CC(NCCOc1ccccc1F)C(=O)Nc1ccc(S(N)(=O)=O)cc1 (stereo not shown),13.4%
4,O=C(c1oc(=O)c2ccccc2c1-c1ccccc1)N1CCOCC1,-24.6%
5,Cc1ccc(NC(=O)c2ccc([N+](=O)[O-])cc2)cc1S(=O)(=O)N(C)C,-39.6%
6,CC(OC(=O)c1snc(C(=O)NC2CCCCC2)c1N)C(=O)NC1CCCCC1 (stereo not shown),-3.99%
7,c1ccc2c(c1)NC(c1ccncc1)n1c-2nc2ccccc21 (stereo not shown),-66.2%
8,CC(C)Cc1ccc(CN2CCCC(NC(=O)c3ccnn3C)C2)cc1 (stereo not shown),-68.7%
9,COC(C(=O)N/N=C(\C)CC(=O)Nc1ccc(Cl)cc1C)c1ccccc1 (stereo not shown),-10.5%
10,CCOc1ccc(Nc2ncnc3c2cnn3C)cc1,-16.6%
11,CCOC(=O)C1(Cc2ccccc2C)CCCN(S(=O)(=O)CC)C1 (stereo not shown),13.9%
12,O=C(CN1CCN(C(=O)c2cccc(S(=O)(=O)N3CCCC3)c2)CC1)Nc1ccc(F)cc1,-61.7%
13,OC[C@@H]1CCCN1Cc1cn(-c2ccccc2)nc1-c1ccc2c(c1)OCO2,-24.2%
14,Cc1cccc(COc2ccc(/C=C3/C(=O)N(C)C(=S)N3C)cc2)c1,15.7%
15,COC(=O)c1ccc(C(=O)N2CCCC(N3CCN(c4ccc(F)cc4)CC3)C2)nc1 (stereo not shown),-56.1%
16,COc1ccc(C(=O)[C@H]2[C@H]3C(=O)N(c4ccccc4)C(=O)[C@H]3C3C=CC=NN32)cc1 (stereo partly shown),4.94%
17,Cc1cccc(NC(=O)CCS(=O)(=O)c2cccc3nonc23)c1C,7.7%
18,COc1ccc(CCN2CCCC(CN(C)Cc3cccc(OC)c3)C2)cc1 (stereo not shown),-60.6%
19,O=C(/C=C/c1ccccc1Cl)c1ccccc(=O)c1O,-1.72%
20,CCC1CCCCN1C(=O)c1cccc(S(=O)(=O)Nc2cc(C(F)(F)F)ccc2Cl)c1 (stereo not shown),2.59%
21,O=C(Nc1ccccc1)c1ccco1,15%
22,Nc1nc(CSC(=S)N2CCOCC2)nc(Nc2ccc(F)cc2)n1,7.31%
23,CC(=O)c1ccc(N2CCN(C(=O)/C=C/c3ccc4ccccc4n3)CC2)cc1,-54.4%
24,CCS(=O)(=O)N1CCC(C(=O)NCCN2CCN(Cc3ccccc3)CC2)CC1,2.07%
25,CCOc1ccc(C(=O)NCC(=O)NC(C)c2ccc(-n3ccnc3)cc2)cc1OCC (stereo not shown),-77.4%
26,Cl.NC(=NC1CCCCC1)c1ccc(Cl)cc1,-39.2%
27,O=C(NCc1ccc2c(c1)OCO2)c1cnc2ccccn2c1=O,-6.29%
28,CCOC(=O)c1c(C)[nH]c(C(=O)C(C)OC(=O)c2cnc(C)cn2)c1C (stereo not shown),-0.804%

row,SMILES,"hERG current change (%, negative = inhibition) at 10uM"
1,CCc1ccccc1N(C(=O)Cn1nnc2ccccc21)C(C(=O)NCCOC)c1ccco1 (stereo not shown),-7.99%
2,CCCOc1ccc(N2C(=O)CC(SCc3nc4ccccc4[nH]3)C2=O)cc1 (stereo not shown),-41.2%
3,O=C(c1cc2ccccc2oc1=O)N(Cc1ccco1)Cc1cccs1,-58.3%
4,O=C(N/N=C/c1cc(O)ccc1[N+](=O)[O-])c1ccc2c(c1)OCCO2,-2.12%
5,O=C(COC(=O)c1ccccc1O)Nc1ccc(OC(F)F)cc1,2.74%
6,COCCNCCCOc1ccc(C(C)(C)c2ccccc2)cc1.O=C(O)C(=O)O,-29.3%
7,CN(C)CCN(C(=O)c1ccc(Br)s1)c1nc2cc3c(cc2s1)OCCO3.Cl,-4.91%
8,COc1ccc(C)cc1S(=O)(=O)N1CCCC(C(=O)NC2CC2)C1 (stereo not shown),-0.49%
9,C=CC(C)(C)c1[nH]cnc1/C=C1\NC(=O)C(C(C)C)NC1=O (stereo not shown),3.54%
10,C=CCOc1ccccc1CN1CCSCC1,-11.2%
11,COc1ccc(C2=C(Nc3ccc(C)cc3)c3ccccc3C2=O)cc1,3.57%
12,CCCCCCNC(=O)CCc1nc2cccnc2n1Cc1ccc(OC)cc1,-63.6%
13,CC(C)=CCN1CCC(n2nccc2NC(=O)c2ccccc2Cl)CC1,-57.9%
14,CN(Cc1ccccc1F)C(=O)CN1CCN(S(=O)(=O)c2ccc3c(c2)OCCCO3)CC1,-18.4%
15,CC(=O)Nc1ccc(S(=O)(=O)CCC(=O)O)cc1,17.5%
16,CC(=O)N1c2ccc(S(=O)(=O)NC(CC(=O)O)c3ccc(Br)cc3)cc2CC1C (stereo not shown),22.3%
17,CCc1nc(Nc2ccc(N3CCN(C(C)=O)CC3)cc2)c2oc3ccccc3c2n1.Cl,-43.7%
18,CCOc1ccc2ncc(C(=O)c3ccc(OC)cc3)c(N3CCN(CC)CC3)c2c1,-74.5%
19,COc1ccc(C(=O)C2CCCN(Cc3ccc(C#CCCO)cc3)C2)cc1F (stereo not shown),-45.3%
20,COc1ccccc1N1CCN(c2ccnc3cc(Cl)ccc23)CC1,-43.4%
21,CCc1cc2c(=O)[nH]cnc2s1,-3.48%
22,O=c1[nH]nc(CNc2ccc(C(F)(F)F)cc2)c2ccccc12,1.92%
23,CCCn1nc(C(=O)NNC(=O)CCCOc2ccc(OC)cc2)c2ccccc2c1=O,-8.53%
24,CCOc1ccc(C(=O)Nc2nnc(C)s2)cc1OCC,-4.04%
25,COc1ccc(OCC(=O)Nc2ccccc2C(=O)N2CCCC2)cc1,-7.38%
26,COc1ccc(NS(=O)(=O)c2cc(NC(=O)c3ccc(=O)[nH]n3)ccc2N2CCOCC2)cc1,-23.2%
27,Br.CC(C)(C)c1ccc(C2=CSC3=NCCN23)cc1,-55.8%
